# Screens (PubChem BioAssay)
# D1 allo mod – D1 CRE-luciferase signal change, two-sided – cell-based, HEK293 D1, dopamine EC30, D1 allosteric modulator project, primary screen. D(1A) dopamine receptor (Homo sapiens), P21728. dopamine EC30 potentiation; actives deviate in either direction. B-score at 10 µM. 58,000 tested, 5.9% active;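 active = luminescence count or its row- and column-corrected plate score outside the 99.7% band of the plate's sample wells, on either side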
# CYP2C19 activ – human CYP2C19 activators, primary screen, biochemical, luminescence; 96,000 tested, under 10 active; AID 1025, 2008; activation factor at 5 µM; recombinant CYP2C19, luciferin-H EGE luminescence; stronger effect = higher value; 0 = fully inhibited enzyme, 1 = untreated enzyme; Cytochrome P450 2C19 (Homo sapiens), P33261;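 active = activation factor of at least 2 at 5 µM in the primary screen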;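 note: 0 = wells with 2.5 mM tranylcypromine and 1 = vehicle-only wells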
# Target sequence (P33261 whole entry, looked up): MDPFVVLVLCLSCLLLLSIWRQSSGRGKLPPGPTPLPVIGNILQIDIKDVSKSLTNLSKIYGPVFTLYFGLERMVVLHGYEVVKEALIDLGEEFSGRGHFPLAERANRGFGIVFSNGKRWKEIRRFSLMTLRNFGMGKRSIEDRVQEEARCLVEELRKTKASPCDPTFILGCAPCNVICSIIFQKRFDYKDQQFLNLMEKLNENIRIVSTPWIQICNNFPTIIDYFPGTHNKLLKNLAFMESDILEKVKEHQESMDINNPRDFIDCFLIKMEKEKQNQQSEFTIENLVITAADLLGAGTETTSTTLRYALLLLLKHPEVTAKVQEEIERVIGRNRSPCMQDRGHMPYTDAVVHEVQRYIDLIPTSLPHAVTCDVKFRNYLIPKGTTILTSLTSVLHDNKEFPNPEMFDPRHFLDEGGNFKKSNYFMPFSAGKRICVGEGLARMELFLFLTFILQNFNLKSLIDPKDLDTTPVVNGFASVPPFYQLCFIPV
# CYP2C9 inhib – blockers of cytochrome P450 2C9 activity – biochemical, luminescence, ADME assay, primary screen | CYP2C9 Supersomes, luciferin-H conversion | inhibition, % at 5 µM | 96,000 tested, 20% active;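 active = blocking of liver enzyme CYP2C9 beyond about 50% at 5 µM, limit read from the data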
# CYP2C9 act – human CYP2C9 activators, primary screen, biochemical, luminescence; Cytochrome P450 2C9 (Homo sapiens), P11712; recombinant CYP2C9, luciferin-H conversion; stronger effect = higher value; factor 1 = untreated enzyme, 0 = blocked; activation factor at 5 µM; 96,000 tested, 1.4% active; AID 1024, 2008;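 active = activation factor of 2 or more for CYP2C9 at a 5 µM dose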;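 note: 0 = sulfaphenazole-blocked wells and 1 = vehicle-only wells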
# CYP2C19 inhib – blockers of cytochrome P450 2C19 activity – biochemical, luminescence, ADME assay, primary screen. AID 778, 2007. CYP2C19 Supersomes, luciferin-H EGE luminescence, 30 min. 96,000 tested, 21% active. inhibition, % at 5 µM;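 active = CYP2C19 inhibition above a set limit at 5 µM in the primary screen, cut at about 50% in these data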;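 note: plate controls were negative control wells for no effect and 2.5 mM tranylcypromine positive control for full effect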
# hDAT+cocaine – changed hDAT dopamine uptake under cocaine IC80, either direction, primary screen, cocaine antagonist project, cell-based, LLC-PK1 hDAT, [14C]-dopamine uptake, MLSMR. B-score at 10 µM. Sodium-dependent dopamine transporter (Homo sapiens), Q01959. 110,000 tested, 1.3% active. LLC-PK1 hDAT cells, [14C]-dopamine uptake with cocaine IC80; actives deviate in either direction;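 active = Z score or B-score, a plate-position-corrected score, falls beyond the plate's 99.7% confidence bounds, in either direction; inactive = both scores lie inside the 99.7% bounds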;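 note: scored against the spread of the other compound wells on the same plate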
# * marks the source's active call; other numbers are inactive results; · = not tested or not shown. Rows were chosen to be rich in hits. Some 28% of all compounds tested hit in one or more screens of this group.
SMILES,D1 allo mod,CYP2C19 activ,CYP2C9 inhib,CYP2C9 act,CYP2C19 inhib,hDAT+cocaine
C=CCOc1ccccc1/C=c1\sc2nc(=O)c(C)nn2c1=O,-0.8,·,·,·,·,-0.2
N#C/C(=C\c1ccc(-c2ccccc2)o1)C(=O)Nn1cnnc1,·,0.1,99*,0,92*,-0.57
CCn1c(CNC(=O)COc2ccc(C(C)C)cc2)nnc1SCC(=O)Nc1ccccc1C(C)C,·,0.8,30,0.7,24,2.4*
CCOC(=O)C(C)Oc1ccc2c(CC)cc(=O)oc2c1C (stereo not given),·,0.6,60*,0.4,35,-0.39
OC1(c2ccccc2F)CCN(Cc2nnnn2CCc2ccccc2)CC1,0.33,0.3,80*,0.2,65*,0.74
NC(=O)NC(CCC(=O)O)C(=O)O (stereo not given),·,·,·,·,·,-2.1
COc1ccc(C(=O)OCC(=O)Nc2ccc(OC(F)F)cc2)c(OC)c1,·,0.7,17,0.8,28,0.14
CCN(CC(=O)Nc1c(C(=O)OC)[nH]c2ccc(Cl)cc12)c1ccc2c(c1)OCO2,1.5,0.1,97*,0,88*,1.4
S=C(NCc1ccccn1)Nc1ccc(Cl)cc1,·,0.4,28,0.7,60*,0.97
COC(=O)CC(=O)Cc1nc(N)nc(Nc2ccc(C)c(C)c2)n1,-5.4*,·,·,·,·,0.46
COc1ccccc1CNC(=O)CS(=O)Cc1nc(-c2ccccc2C)oc1C (stereo not given),0.053,0.6,23,0.8,40,0.34
CSc1nc2nc3c(cn2n1)C(=O)CC(c1ccccc1)C3 (stereo not given),·,0.5,50,0.5,51*,-0.42
Cc1ccc(S(=O)(=O)N(C)CC(=O)Nc2ccccc2)cc1,·,0.4,-27,1.3,63*,-0.91
CCn1c(-c2ccco2)nc2ccccc21,-0.49,0.9,-29,1.3,13,0.57
O=C(NCC(c1ccco1)N1CCCC1)c1ccccc1F (stereo not given),·,0.9,17,0.8,10,-0.81
Clc1ccc(Sc2cc(Cl)c(-c3ccccc3)nn2)cc1,·,0.4,66*,0.3,55*,-0.58
CCCNC(=O)c1ccccc1NC(=O)c1ccccc1N(C)S(C)(=O)=O,·,·,·,·,·,0.36
COC(=O)c1cc(OC)c(OC)cc1NC(=O)CCCCCN1C(=O)CCC1=O,1.2,0.4,44,0.6,62*,-0.51
O=c1c2ccccc2c(-c2ccccc2)nn1-c1ccc(Cl)c(Cl)c1,·,0.6,20,0.8,43,-0.68
COc1ccc(OC)c(C(c2nnnn2C2CCCC2)N2CCN(c3ccccc3)CC2)c1 (stereo not given),-0.97,0.1,82*,0.2,90*,0.59
CCC(C)OC(=O)C1=C(C)O[C@]23OC(N)=C(C#N)[C@]12C(=O)c1ccccc13 (stereo not given in full),·,·,·,·,·,0.16
O=C(CSc1nc2ccc(S(=O)(=O)N3CCOCC3)cc2[nH]1)N1CCOCC1,-0.16,0.8,6,0.9,16,-0.36
CCCCn1c2c(c3ccccc31)CCc1nonc1-2,-0.31,1.1,0,1,-5,-0.046
C=CCn1nc(-c2ccccc2)cc1C(=O)OCC,·,·,·,·,·,0.41
CNc1nc(-c2c[nH]c3ccccc23)cs1,·,0.3,78*,0.2,73*,-0.65
SMILES,D1 allo mod,CYP2C19 activ,CYP2C9 inhib,CYP2C9 act,CYP2C19 inhib,hDAT+cocaine
Cc1cc(NC(=O)CCSc2nc(-c3ccco3)cc(C(F)(F)F)n2)no1,·,1,-26,1.3,0,-1.7
CCCC(=O)C1=C(O)C(C(=O)OC)C(C)(C)CC1=NC(C)(C)C (stereo not given),·,1.2,-18,1.2,-20,0.81
Cc1ccc2c(c1)CCCN2C(=O)c1c(C)noc1C,-0.11,0.5,35,0.6,47,0.29
CCOC(=O)N1CCN(S(=O)(=O)c2ccc(OC)c(OC)c2)CC1,·,·,·,·,·,-1.1
Cn1c(NCc2cc(Br)ccc2O)nc2ccccc21,-0.81,0.9,18,0.8,9,-0.18
CCn1c2ccccc2c2cc(/C=N/NC(=O)c3ccccc3)ccc21,·,0.3,8,0.9,73*,0.45
CCc1cccc(NC(=O)Nc2cccs2)c1,-0.073,0.7,38,0.6,28,0.47
Cc1ccnc(NC(=O)CCC(=O)N(CC(=O)NC2CCCCC2)Cc2ccc3c(c2)OCO3)c1,0.046,0.4,76*,0.2,56*,·
CCOC(=O)C1=C(C)NC(=O)NC1c1ccccc1OCc1c(F)cccc1Cl (stereo not given),·,0.8,70*,0.3,21,0.043
O=C1CCCN1CN(C(=O)c1ccccc1)c1ccc(F)cc1,·,1.1,-6,1.1,-13,-0.14
Cc1ccc(OCc2nc(C#N)c(NCCCn3ccnc3)o2)cc1,-0.12,0,91*,0.1,99*,0.66
O=C(c1cc2nc3c(c(C(F)(F)F)n2n1)CCc1ccccc1-3)N1CCN2CCCC2C1 (stereo not given),0.91,·,·,·,·,·
COc1ccc(-c2cn3c4c(sc3n2)CCCC4)cc1,-5*,0.1,78*,0.2,86*,1.8
Cc1[nH]c(=O)[nH]c(=O)c1NS(=O)(=O)c1ccc2c(c1)CCCC2,0.6,1,-11,1.1,0,-0.59
Cc1ccccc1C(NC(N)=O)c1ccccc1 (stereo not given),0.06,0.1,29,0.7,95*,-0.62
C#CCNC(=O)C1=C[C@@H](c2ccc3c(c2)OCO3)C[C@@H](OCc2ccc(CO)cc2)O1,·,·,·,·,·,0.82
COc1ccc(-c2nnc(SCC(=O)N3CCCC3)o2)cc1OC,0.19,·,·,·,·,0.21
CCn1c(SCC(=O)Nc2cccc(OC)c2)nnc1-c1ccc(Cl)cc1,-0.22,1,-6,1.1,0,0.48
COC(=O)c1ccccc1NC(=O)C1CC(=O)N(c2ccc(F)cc2)C1 (stereo not given),0.29,0.2,64*,0.4,84*,-0.098
O=C(CSc1nc2ccccc2[nH]1)Nc1ccccc1N1CCOCC1,·,0,79*,0.2,98*,-0.84
C[C@@H](C(=O)N1CCN(C(=O)OC(C)(C)C)CC1)n1cc(CCCN=C(NC(=O)OC(C)(C)C)NC(=O)OC(C)(C)C)nn1,·,·,·,·,·,-0.16
